Compound activity from PubChem.
Only some compounds are listed: those with a hit (about 11% of all), similar ones and a draw of the others.
HPGD inh: blocks human HPGD enzyme activity; 150,000 compounds, 4.3% hits; Potency, µM, most hits filed as inhibitors; P15428; AID 894; purified HPGD, NADH fluorescence kinetic, PGE2 substrate
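20 nM HPGD preincubated 15 min at room temperature with compound in 50 mM Tris-HCl pH 8, 0.01% Tween 20. Started with 1 mM NAD+ and 30 uM prostaglandin E2; NADH fluorescence (360/450 nm) read 5 times over 30-s intervals, last minus first.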
ALDH1A1 inh: blocks purified human ALDH1A1 activity. P00352. Purified ALDH1A1, NADH fluorescence, propionaldehyde substrate. 220,000 compounds, 7.3% hits. Potency, µM (doses to about 75.3 µM), actives largely listed as inhibitors. AID 1030
JMJD2E inh: inhibitors of human JMJD2E histone demethylase | B2RXH2 | JMJD2E catalytic domain, FDH-coupled NADH fluorescence (FDH is formaldehyde dehydrogenase) | Potency, µM (top dose mostly 57.1 µM), actives largely listed as inhibitors | 230,000 compounds, 1.6% hits | AID 2147; further: nearly all actives have a fitted effect of over 50% in size
Target sequence (B2RXH2 1-337 limits assumed): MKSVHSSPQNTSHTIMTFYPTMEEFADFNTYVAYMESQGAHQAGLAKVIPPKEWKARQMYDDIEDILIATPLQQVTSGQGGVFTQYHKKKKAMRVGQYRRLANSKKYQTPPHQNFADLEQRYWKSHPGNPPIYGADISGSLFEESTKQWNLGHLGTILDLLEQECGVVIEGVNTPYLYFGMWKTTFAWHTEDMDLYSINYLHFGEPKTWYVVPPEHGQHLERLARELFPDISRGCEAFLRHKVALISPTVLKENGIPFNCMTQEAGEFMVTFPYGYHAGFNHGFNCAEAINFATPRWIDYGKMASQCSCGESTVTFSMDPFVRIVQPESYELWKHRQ
PNC inhibitor: blocks assembly of the perinucleolar compartment. activity change (PNC), negative = inhibition, % at 10 µM. PC3M PTB-GFP, PNC prevalence imaging, 16 h; hits give low values. 140,000 compounds, 3.1% hits;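 active means readout at or below -70, meaning at least 70% loss of cells showing the perinucleolar compartment, a nuclear body marking cancer cells; inconclusive means readout between -30 and a set limit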
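Compounds are pinned in duplicate onto adhered PC3M cells stably expressing GFP-tagged PTB and incubated 16 h at 37 C. Cells are then fixed, nuclei stained with Hoechst, and PNC-positive cells counted.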
A number is an active result; - = inactive; ? = inconclusive; . = no result given; [ ] = dose if it differs, or a comment. Unless noted, the call rests on the fitted dose curve; in most records, active means well fitted inhibition curve with a large enough effect (not every such curve was filed as active); inconclusive means small, poorly fitted or top-dose-only effect, or another doubt; inactive means no such curve, though single readings can be large or run the other way.

SMILES	HPGD inh	ALDH1A1 inh	JMJD2E inh	PNC inhibitor
CCC(C)NC(=O)CSc1nc2cc3c(cc2c(=O)n1Cc1ccco1)OCO3 (centres undefined)	.	?	-	.
Cc1ccc(-c2nnc(N3CCN(C(=O)Cn4c(=O)n(C)c5ccccc54)CC3)c3ccccc23)cc1	-	?	-	?
OC[C@H]1O[C@@H](n2cnc3c(NCc4ccccc4)ncnc32)[C@H](O)[C@@H]1O	-	-	-	.
COc1ccc(N2CCn3c2nc2c3c(=O)n(CCCc3ccccc3)c(=O)n2C)c(OC)c1	-	20µM	-	-
Cc1ccc(CSCC(=O)Nc2ccc3c(c2)OCO3)cc1	-	7.9µM	-	-
CCC(C)(C(=O)NC1CCCCC1)N(Cc1cccs1)C(=O)c1ccc(=O)[nH]c1 (centres undefined)	-	-	-	-
COC(=O)c1onc(-c2ccccc2)c1C(=O)OC	-	-	-	-
Cc1ccc(NC(=O)CCN2CCN(C/C=C/c3ccccc3)CC2)cc1C	-	14.1µM	-	-
Cc1ccc(S(=O)(=O)N/N=C\c2ccc(Cl)c([N+](=O)[O-])c2)cc1	-	0.5µM	-	-
COC(=O)c1cccc(NC(=O)CN2CCN(Cc3ccccc3)CC2)c1	-	25µM	-	-
COc1cccc(NC(=O)Cn2c(CCC(=O)O)ccc2-c2ccc(Cl)cc2)c1	.	25µM	28µM	.
COc1ccc(C(=O)Cc2ccc(OC)c(OC)c2)cc1	-	-	-	?
COc1cc(/C=C2/C(=O)NN(c3cccc(C)c3)C2=O)ccc1OC(=O)c1ccco1	2µM	3.16µM	-	-
CC(=O)c1ccc(NC(=O)COC(=O)CCc2ccc(S(=O)(=O)N3CCOCC3)cc2)cc1	.	.	-	.
Cc1ccccc1NC(=O)N1CCN(C(=O)c2ccco2)CC1	.	-	-	.
COc1ccc(-c2coc3ccc(OC4OC(COC(C)=O)C(OC(C)=O)C(OC(C)=O)C4OC(C)=O)cc3c2=O)cc1 (centres undefined)	-	-	-	.
O=C(Nc1ccc2c(c1)OCCO2)C1CCN(S(=O)(=O)c2cccc3nsnc23)CC1	-	?	-	-81
C[C@H]1CC[C@H]2C(=O)N3[C@H](c4ccccc4Br)[C@@H](C)CC[C@H]3C(=O)N2[C@@H]1c1ccccc1Br	-	?	-	-
COc1cccc(-c2nc(CS(=O)(=O)CC(=O)Nc3cc(C)ccc3C)c(C)o2)c1	-	-	?	-119
O=C(NCCCN1CCOCC1)c1ccc(-n2c(=O)c(=O)[nH]c3ccccc32)cc1	-	-	.	.
N#Cc1c(NC(=O)c2cnccn2)sc2c1CCCC2	28µM	14µM	?	-
Cc1cccc(OCC(=O)Nc2ccc(S(=O)(=O)N3CCN(C)CC3)cc2)c1	-	-	-	?
Cc1ccc(OCCCCNC2CCCC(C)C2C)c(C)c1 (centres undefined)	.	-	?	.
CC(=O)c1cnc2ncnn2c1C	-	-	-	-113
C=CCc1cccc2cc(C(=O)NC3=C(C#N)CCC3)c(=O)oc12	-	0.89µM	-	-124
SMILES	HPGD inh	ALDH1A1 inh	JMJD2E inh	PNC inhibitor
COC(=O)c1cccc(C23CC4(C2)[C@H](CN(Cc2ccc(-c5ccccc5)cc2)[C@@H]4c2ccccc2)C3c2ccc(C(F)(F)F)cc2)c1 (some centres undefined)	-	-	20µM	.
Nc1cc(N2CCCC2)ccc1[N+](=O)[O-]	.	-	-	.
CCOC(=S)SCC(=O)N1CCc2cc(OC)ccc2C1C1C(=O)CCCC1=O (centres undefined)	-	-	?	-98.9
O=C(Nc1ccc2c(c1)OCO2)c1cc2n(n1)C(C(F)(F)F)CC(c1ccccc1)N2 (centres undefined)	-	-	-	-
CC1(C)Cc2c(sc3ncnc(NNC(=S)NCc4ccccc4)c23)CO1	-	1.4µM	-	-
CCCN(CCC)CC(O)CN1C(=O)N(CN2C(=O)N(CC(O)CN(CCC)CCC)C(=O)C2(C)C)C(C)(C)C1=O (centres undefined)	.	-	-	.
Cn1ncc(Cl)c1C(=O)NCc1cc(C(C)(C)C)n[nH]1	18µM	-	-	-
COc1ccccc1NC(=O)c1ccc(NC(=O)COC(=O)CC(NC(=O)c2ccccc2Cl)c2ccccc2)cc1 (centres undefined)	-	-	?	-
O=C(c1ccccc1)c1ccc(O)cc1O	.	-	-	.
Cc1cccc(C(=O)CC(=O)c2cc(Cl)ccc2O)c1	16µM	-	?	-
COc1ccccc1CN1C[C@@H]2C[C@@H](c3[nH]c4c(C)cccc4c3C)N3CCC[C@@]23C1=O	.	-	-	.
COc1ccccc1Nc1nc(N)nc(CN2CCC(C)CC2)n1	.	-	-	.
